Results on 23 compounds are retold here after PubChem BioAssay (Tox21).

Inconclusive results are not listed. A structure can be active in one record and inactive in another. Active and inactive are the calls of the source. Unless noted, the call rests on the fitted dose curve.

A short description of assay [1]: qHTS assay to identify small molecule agonists of the sonic hedgehog signaling (Shh) pathway (AID 1259368).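 Further: NIH/3T3-derived 3T3Gli1-Luc cells carrying a stable Gli1-driven firefly luciferase reporter; series mostly up to about 92 µM; nearly all actives have a fitted effect of over 15% in size.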 The gist of the method: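 Cells of a mouse NIH/3T3 clone stably expressing luciferase under the Gli1 transcriptional response element are exposed to test chemicals for 24 hr at 37 C. Pathway activation is detected as a rise in luminescence.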
(In qHTS, concentration-response curves come from the screen itself.)

For assay [2], the target named is Estrogen receptor beta (Homo sapiens) (UniProt Q92731). As to the kind of experiment: qHTS assay to identify small molecule agonists of the estrogen receptor beta (ER-beta) signaling pathway (AID 1259377; active means well fitted activation curve with a large enough effect in the signal ratio in the repeat runs, not every such curve was filed as active; the % refers to the signal ratio). In outline: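 In HEK293T cells bearing a UAS-beta-lactamase reporter under ER-beta control, DMSO-delivered compounds were incubated for 16 hr at 37C. Activity was detected as fluorescence 2 hours after LiveBLAzer B/G FRET substrate addition.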
Chain of Estrogen receptor beta (Homo sapiens) (Q92731 whole entry, looked up): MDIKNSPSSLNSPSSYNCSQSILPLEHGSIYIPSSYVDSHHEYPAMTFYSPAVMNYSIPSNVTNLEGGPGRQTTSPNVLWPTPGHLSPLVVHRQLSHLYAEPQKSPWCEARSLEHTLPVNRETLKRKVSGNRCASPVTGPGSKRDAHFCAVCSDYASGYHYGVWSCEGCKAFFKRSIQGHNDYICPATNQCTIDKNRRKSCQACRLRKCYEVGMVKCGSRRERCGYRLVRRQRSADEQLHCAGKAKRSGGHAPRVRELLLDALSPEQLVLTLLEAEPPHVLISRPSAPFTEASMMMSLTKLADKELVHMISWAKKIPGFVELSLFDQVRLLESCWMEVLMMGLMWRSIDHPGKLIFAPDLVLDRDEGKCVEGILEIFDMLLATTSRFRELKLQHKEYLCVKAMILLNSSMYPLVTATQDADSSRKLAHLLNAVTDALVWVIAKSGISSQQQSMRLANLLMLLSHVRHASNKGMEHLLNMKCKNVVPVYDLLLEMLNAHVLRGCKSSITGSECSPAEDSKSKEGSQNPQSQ

Assay [3] has the same target. Put plainly: qHTS assay to identify small molecule antagonists of the estrogen receptor beta (ER-beta) signaling pathway (AID 1259378; active means well fitted inhibition curve with a large enough effect in the signal ratio in the repeat runs, not every such curve was filed as active; the % refers to the signal ratio). The gist of the method:
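ER-beta-UAS-bla HEK293T cells in 2% charcoal-stripped FBS medium treated with compound plus 1nM final 17-beta-estradiol for 16 hr at 37C. Beta-lactamase reporter read by FRET substrate fluorescence after 2 hours at room temperature.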

The nature of assay [4]: qHTS assay to identify small molecule agonists of the androgen receptor (AR) signaling pathway in the presence of an antagonist - cell viability counter screen (AID 1259379; active means well fitted curve in the direction sought with a large enough effect in the repeat runs; an effect the other way counts as inactive or inconclusive; further: nearly all actives have a fitted effect of over 25% in size; further: potency means the concentration at half of the fitted maximal effect). In outline:
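Cytotoxicity is assessed by CellTiter-Fluor in MDA-kb2 cells carrying an MMTV-driven luciferase reporter. Cells receive 3.0uM nilutamide plus compounds at 15 concentrations and incubate 16 hr at 37C without CO2 before fluorescence reading.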

Assay [5] is described as follows: qHTS assay to identify small molecule agonists of the estrogen receptor beta (ER-beta) signaling pathway - cell viability counter screen (AID 1259380; active means well fitted curve in the direction sought with a large enough effect in the repeat runs; an effect the other way counts as inactive or inconclusive; further: nearly all actives have a fitted effect of over 30% in size; further: potency means the concentration at half of the fitted maximal effect). The gist of the method:
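Cytotoxicity is measured in parallel with the reporter screen: after 16 hr compound exposure at 37C and a 2 hr LiveBLAzer step, CellTiter-Glo is added to the same ER-beta-UAS-bla HEK293T wells and luminescence read after 30 min.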

Assay [6] deals with Androgen receptor (Homo sapiens) (UniProt P10275). Put plainly: qHTS assay to identify small molecule agonists of the androgen receptor (AR) signaling pathway in the presence of an antagonist (AID 1259381). Further: nearly all actives have a fitted effect of over 15% in size. In outline:
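Agonist-mode confirmation screen: human MDA-kb2 cells stably expressing luciferase under an MMTV promoter bearing AR and GR response elements, co-treated with 3.0uM nilutamide (final). Luminescence measured after 16hr compound incubation.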

Assay [7] in a line: qHTS assay to identify small molecule antagonists of the estrogen receptor beta (ER-beta) signaling pathway - cell viability counter screen (AID 1259382; active means well fitted curve in the direction sought with a large enough effect in the repeat runs; an effect the other way counts as inactive or inconclusive; further: series mostly up to about 92 µM; nearly all actives have a fitted effect of over 55% in size). In outline:
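Cytotoxicity counter screen multiplexed with the beta-lactamase antagonist assay: GripTite HEK293T ER-beta-bla cells were treated 16 hr with test chemicals in the presence of 1nM 17-beta-estradiol, and viability was measured by CellTiter-Glo.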

The target in assay [8] is Estrogen receptor (Homo sapiens) (UniProt P03372). As to the kind of experiment: qHTS assay to identify small molecule agonists of the estrogen receptor alpha (ER-alpha) signaling pathway in the presence of an antagonist (AID 1259383). Further: top concentration of the series differs between compounds; nearly all actives have a fitted effect of over 15% in size. In outline: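 Agonist-mode confirmation in the presence of the ER antagonist ICI-182,780 at 10.0nM final. Breast-derived VM7Luc4E2 reporter cells were exposed to compounds for 22hr, and ERE-driven luciferase was quantified by luminescence.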
Chain of Estrogen receptor (Homo sapiens) (P03372 whole entry, looked up): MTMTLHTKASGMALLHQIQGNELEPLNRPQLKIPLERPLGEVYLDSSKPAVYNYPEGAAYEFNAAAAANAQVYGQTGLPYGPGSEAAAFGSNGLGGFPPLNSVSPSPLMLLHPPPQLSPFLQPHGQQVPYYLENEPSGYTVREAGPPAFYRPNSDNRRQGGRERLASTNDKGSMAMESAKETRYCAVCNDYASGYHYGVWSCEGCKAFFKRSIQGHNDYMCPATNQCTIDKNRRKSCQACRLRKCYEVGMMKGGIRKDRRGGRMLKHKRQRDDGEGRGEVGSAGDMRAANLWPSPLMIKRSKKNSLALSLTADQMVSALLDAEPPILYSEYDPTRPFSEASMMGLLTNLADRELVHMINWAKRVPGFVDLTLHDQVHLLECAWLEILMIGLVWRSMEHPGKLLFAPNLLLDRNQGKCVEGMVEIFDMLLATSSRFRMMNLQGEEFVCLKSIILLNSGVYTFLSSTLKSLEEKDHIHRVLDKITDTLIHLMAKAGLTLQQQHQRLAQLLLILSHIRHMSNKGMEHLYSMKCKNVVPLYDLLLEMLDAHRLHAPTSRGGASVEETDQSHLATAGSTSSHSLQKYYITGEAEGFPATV

Assay [9] is described as follows: qHTS assay to identify small molecule agonists or antagonists of the thyroid stimulating hormone receptor (TSHR) signaling pathway - wild type cell line counter screen (AID 1259384). In outline: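 Wild-type Hek293 cells, 800/well, 18 h at 37C, then compound with Ro20-1724 for 30 min RT. cAMP by HTRF (cAMP-d2/anti-cAMP cryptate), 1 h RT, fluorescence read. 15 concentrations, triplicates.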

The nature of assay [10]: qHTS assay to identify small molecule antagonists of the sonic hedgehog signaling (Shh) pathway (AID 1259369). Further: nearly all actives have a fitted effect of over 45% in size. Further: potency means the concentration at half of the fitted maximal effect. In outline:
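Cells are plated and held 4hr at 37 C, compounds (DMSO) are pinned in, conditioned medium is added to stimulate the pathway, and after 24hr luciferase reagent is added for 30min before luminescence is read.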

Chain of Androgen receptor (Homo sapiens) (P10275 whole entry, looked up): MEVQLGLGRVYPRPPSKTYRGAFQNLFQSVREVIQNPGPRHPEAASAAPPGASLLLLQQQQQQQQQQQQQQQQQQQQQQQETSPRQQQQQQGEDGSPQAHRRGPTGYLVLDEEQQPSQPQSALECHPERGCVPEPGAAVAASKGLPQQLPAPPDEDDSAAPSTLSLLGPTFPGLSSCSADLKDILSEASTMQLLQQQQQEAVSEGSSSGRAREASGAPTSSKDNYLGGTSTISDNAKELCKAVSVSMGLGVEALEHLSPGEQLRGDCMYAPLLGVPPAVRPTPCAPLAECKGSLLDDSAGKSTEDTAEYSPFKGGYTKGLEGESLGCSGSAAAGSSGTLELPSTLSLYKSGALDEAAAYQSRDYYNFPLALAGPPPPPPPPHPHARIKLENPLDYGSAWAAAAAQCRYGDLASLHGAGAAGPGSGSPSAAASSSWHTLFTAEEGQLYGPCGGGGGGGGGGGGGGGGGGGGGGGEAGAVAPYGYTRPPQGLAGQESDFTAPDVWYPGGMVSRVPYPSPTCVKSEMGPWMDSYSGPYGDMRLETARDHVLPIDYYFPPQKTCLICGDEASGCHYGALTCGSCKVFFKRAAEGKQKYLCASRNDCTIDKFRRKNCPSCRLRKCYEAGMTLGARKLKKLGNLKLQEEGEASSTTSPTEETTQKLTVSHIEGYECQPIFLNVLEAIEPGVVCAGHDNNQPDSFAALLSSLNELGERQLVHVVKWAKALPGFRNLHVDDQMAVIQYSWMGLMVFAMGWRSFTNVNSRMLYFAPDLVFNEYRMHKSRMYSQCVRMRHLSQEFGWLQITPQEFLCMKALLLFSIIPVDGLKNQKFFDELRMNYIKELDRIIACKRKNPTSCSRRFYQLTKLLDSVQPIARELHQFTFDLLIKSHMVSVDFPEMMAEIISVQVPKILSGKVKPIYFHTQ

For `CC(C)=CCOc1c2occc2cc2ccc(=O)oc12`, the Potency result in assay [1], in [2], in assay [3], in [4], in assay [5] and in [6] was “inactive” in each case. Further, the Potency result in assay [7] and in [8] was “inactive” throughout. In assay [9], the compound was classed as inactive.

With `CCOC(=O)C(Cl)C(C)=O` (configuration not stated), the Potency result in assay [1], in assay [10], in assay [5], in assay [7] and in [8] was “inactive” in each case. In assay [9], the compound was classed as inactive.

Take `Brc1ccc(Oc2ccccc2)cc1`: the Potency entry in [1], in [4], in [7] and in assay [8] was “inactive” each time. Moreover, the Potency in assay [10] was 31.4 µM (active) and inactive. Further, the outcome in assay [9] was inactive.

For the compound `CCOC(=O)COc1cc(-c2nn(C)c(OC(F)F)c2Cl)c(F)cc1Cl`, the Potency entry in assay [1], in assay [10], in [5], in assay [6] and in assay [7] was “inactive” each time.

On to `COc1nn(C(=O)NS(=O)(=O)c2ccccc2OC(F)(F)F)c(=O)n1C`, for which the Potency result in assay [1], in assay [2], in [3], in [4], in [5] and in assay [7] was “inactive” each time. In assay [9], the call was inactive.

In the case of `C=CC(=O)OCCCCO`, the Potency result in assay [1], in assay [2], in assay [3], in assay [4], in [5] and in assay [7] was “inactive” in each case. Moreover, in [8], the Potency result is “inactive”. For the same compound, the compound was classed as inactive in assay [9].

Consider `O=C(Nc1ccccc1)Nc1ccnc(Cl)c1`, for which the Potency result in assay [1], in [6] and in assay [7] was “inactive” each time. Moreover, the Potency in assay [10] was 2.17 µM (active); in [4], 61.1 µM (active). For the same compound, the result in assay [9] was inactive.

In the case of `O=NN1CCCCCC1`, the Potency entry in assay [1], in assay [10], in assay [5], in [6], in assay [7] and in [8] was “inactive” in each case. In addition, the result in [9] was inactive.

As to `Cl/C=C\Cl`, the Potency entry in assay [1], in assay [10], in assay [5], in assay [7] and in assay [8] was “inactive” in each case. Moreover, the compound was called inactive in assay [9].

With `CCC(COC(=O)c1cc(OC)c(OC)c(OC)c1)(c1ccccc1)N(C)C` (configuration not stated), the Potency entry in [1], in [2], in assay [3], in assay [4], in [5] and in [7] was “inactive” each time.

Consider `CCCCN(N=O)C(=N)N[N+](=O)[O-]`, for which the Potency result in assay [1], in assay [5], in [6] and in [7] was “inactive” in each case. In addition, the Potency in assay [10] is 27.9 µM (active).

With `Clc1cc(Cl)c(Cl)c(Cl)c1`, the Potency entry in [1], in assay [10], in assay [5], in assay [7] and in assay [8] was “inactive” each time. In addition, the compound was classed as inactive in [9].

In the case of `CC(Cl)C(C)Cl` (configuration not stated), the Potency result in assay [1], in assay [2], in [3], in [4], in assay [5] and in assay [7] was “inactive” throughout. Moreover, the Potency entry in assay [8] was “inactive”.

Regarding `CC1CC(CC2CCC(N)C(C)C2)CCC1N` (configuration not stated), the Potency entry in assay [1], in assay [6], in assay [7] and in [8] was “inactive” throughout. In addition, in assay [4], the Potency is 27.8 µM (active). The outcome in assay [9] was inactive.

For the compound `C=CC(=O)OCC(C)C`, the Potency result in [10], in assay [2], in assay [3], in assay [4], in assay [5] and in assay [7] was “inactive” in each case. Moreover, in assay [8], the Potency result was “inactive”.

As to `O=C1NCN(c2ccccc2)C12CCN(CCCOc1ccc(F)cc1)CC2`, the Potency result in assay [1] and in assay [8] was “inactive” in each case.

Turning to `NCCCNCCCN`, the Potency entry in assay [1], in assay [2], in assay [3] and in assay [6] was “inactive” each time. Besides, the outcome in assay [9] was inactive.

In the case of `O=C(Nc1ccccc1)Nc1cnns1`, the Potency entry in assay [1], in assay [2], in [4], in assay [7] and in assay [8] was “inactive” throughout. The call in assay [9] was inactive.

As to `CC(C)N(C(=O)COc1nnc(C(F)(F)F)s1)c1ccc(F)cc1`, the Potency result in assay [1], in [2], in [4], in [7] and in assay [8] was “inactive” throughout. Besides, in [9], the result was inactive.

Consider `COc1nn(CSP(=S)(OC)OC)c(=O)s1`, for which the Potency entry in [1], in assay [4], in assay [7] and in [8] was “inactive” each time. Further, the outcome in assay [9] was inactive.

As for `CC(C)(C)C(O)C(Oc1ccc(Cl)cc1)n1cncn1` (configuration not stated), the Potency entry in [1], in assay [4] and in [7] was “inactive” throughout. Besides, the compound was called inactive in assay [9].

In the case of `OCCCBr`, the Potency entry in assay [1], in assay [5], in [7] and in [8] was “inactive” each time. In addition, the result in assay [9] was inactive.

For the compound `Clc1ccc(C(OCCN2CCCCC2)c2ccccc2)cc1` (configuration not stated), the Potency result in [1], in [2], in assay [3], in assay [7] and in assay [8] was “inactive” each time. In assay [5], the Potency is 18.8 µM (active). Besides, the call in [9] was inactive.
